RMI-FANCM inh – RMI-FANCM interaction inhibition; Fluorescence polarization, RMI core complex with F-MM2 peptide; hits give low values; FP signal (polarization) at 33 µM; hit rate 0.58% among 70,000; AID 1159607; in the data active means FP signal below about 40
* hit, by the source's call; ! = repeats disagree. Only a selection was taken, and hits are over-represented in it overall.

SMILES	RMI-FANCM inh
CCc1c(O)c2ccccc2[nH]c1=O	58
O=C(/C=C\c1ccco1)/C=C/c1ccc(-c2ccc(Cl)c(Cl)c2)o1	-11*
CC(C)N1CCc2c(sc(NC(=O)c3ccc(S(=O)(=O)N4CCCCCC4)cc3)c2-c2nc3ccccc3s2)C1	3
CS(=O)(=O)c1cccc(-c2nnc(NC(=O)c3ccccc3Br)o2)c1	64
CCc1ccc(S(=O)(=O)NCCOc2cc(N3CCCCC3)ncn2)s1	62
O=C(Nc1ccc2c(c1)N(C(=O)C1CCCC1)CC2)c1cc2ccccc2oc1=O	72
O=C(Nc1ccccc1Cl)C1CCCN(c2ccc(-c3cccs3)nn2)C1 (configuration not stated)	59
O=c1/c(=C\c2ccc(Cl)cc2)sc2nc(-c3ccc(Cl)cc3)nn12	59
Cc1cc(-c2ccccc2)nc2oc(C(=O)c3ccc(Cl)cc3)c(N)c12	54
COc1ccc2oc(-c3csc(NC(=O)c4ccccc4C)n3)cc2c1	75
Fc1ccc(C(c2ccc(F)cc2)N2CCN(C/C=C/c3ccccc3)CC2)cc1	24*!
CC1CCc2c(sc3nc(CCC(=O)NCc4ccc5c(c4)OCO5)[nH]c(=O)c23)C1 (configuration not stated)	79
CC1(C)CC(=O)C2=C(C1)Nc1[nH]c(=S)[nH]c(=O)c1C2c1ccc2c(c1)OCO2 (configuration not stated)	52
CSc1nccc(-c2ccc(Br)s2)n1	62
NC1=CC(=O)c2ccccc2C1=O	51
O=C(O)CCN1C(=O)/C(=C\c2cccnc2)SC1=S	62
COc1ccc(-c2c3c(nc4sc(C(=O)Nc5ccc(Cl)cc5)c(N)c24)CC(C)(C)CC3=O)cc1	90
Fc1ccc(-c2cc3c(SCc4cccc(Br)c4)nccn3n2)cc1	71
Cc1ccc(-c2csc(NC(=O)c3ccc([N+](=O)[O-])s3)n2)cc1	55
CCOC(=O)c1c(-c2cccs2)csc1NC(=O)CCCCCN1C(=O)c2ccccc2C1=O	84
COC(=O)c1ccccc1NC(=O)CSc1nccn2nc(-c3ccccc3OC)cc12	80
Cc1cc(SCC(N)=O)nc2ccccc12	71
COC(=O)c1c(NC(=O)CC2S/C(=N\N=C/c3ccc([N+](=O)[O-])cc3)NC2=O)sc2c1CCCC2 (configuration not stated)	14*
CCOC(=O)c1c(NC(=O)CCSc2nnc3ccccn23)sc2c1CCC(C)C2 (configuration not stated)	77
CCOC(=O)CCC(=O)OC1C(OC2C(C)C(OC3CC(C)(OC)C(O)C(C)O3)C(C)C(=O)OC(CC)C(C)(O)C(O)C(C)C(=O)C(C)CC2(C)O)OC(C)CC1N(C)C (configuration not stated)	63
SMILES	RMI-FANCM inh
CC(C)(C)c1csc(NC(=O)COc2ccc(Cl)cc2Cl)n1	71
CCOc1ccc(N2CCn3c2nn(CC(=O)N2CCc4ccccc42)c(=O)c3=O)cc1	56
COc1ccc(Cl)cc1NC(=O)CSc1nc(C)ccc1C#N	108
O=C(CCc1nc2sc3c(c2c(=O)[nH]1)CCCCC3)NCCc1ccc(Cl)cc1	118
C=C(C)[C@@H]1CC[C@]2(CO)CC[C@]3(C)[C@H](CCC4[C@@]5(C)CC[C@H](O)C(C)(C)C5CC[C@]43C)C12 (some centres not stated)	51
COc1ccc(Cc2nc3ccccc3n2C)cc1OC	65
C[C@]12CCC(=O)C=C1CCC1C2C(=O)C[C@@]2(C)C1CC[C@]2(O)C(=O)CO (some centres not stated)	-7*
COc1cc(OC)cc(C(=O)NCC(c2cccc3ccccc23)N(C)C)c1 (configuration not stated)	54*
COC(=O)c1ccc(NC(=O)c2nnn(Cc3ccc(C)cc3)c2N)cc1	54
CCC(=O)NCCOc1ccc2nnc(-c3ccccc3)n2n1	68
Oc1c(Cl)cc(Cl)cc1C=Nc1ccc2n[nH]nc2c1	25*
COc1ccc(CCNC(=O)CSc2ncnc3[nH]ncc23)cc1OC	55
O=[N+]([O-])c1ccc(-c2nn(-c3ccccc3)cc2/C=N/n2c(-c3cccs3)n[nH]c2=S)cc1	12*
CC(C)(C)c1ccc(NC(=O)NCCOc2ccccc2)cc1	64
O=C(O)c1cc2ccccc2o1	62
COc1ccc(N2CCCS2(=O)=O)cc1NC(=O)Cc1cccc2ccccc12	58
CCOC(=O)c1c(NC(=O)CCS(=O)(=O)c2ccc(Cl)cc2)sc2c1CCN(C(C)=O)C2	66
N#C/C(=C/c1ccc(-c2cccc(C(F)(F)F)c2)o1)C(=O)Nc1sc2c(c1C(N)=O)CCCC2	88
CC1=CC(=NS(=O)(=O)c2cccc([N+](=O)[O-])c2)C=CC1=O	-23*
CCOC(=O)CNc1ccc(OC)cc1	70
CC(C(=O)c1ccc(-c2ccccc2F)cc1)N1CCN(c2ccc(C#N)cc2)CC1 (configuration not stated)	25*!
CC(C)N1CCC(CNC(=O)c2ccc(Cl)cc2)CC1	66
CC(Oc1ccccc1)C(=O)Oc1coc(CSc2nnc(NC(=O)c3cccs3)s2)cc1=O (configuration not stated)	51
Cc1ccc(C(=O)Nc2nc3ccc4ccccc4c3s2)c(C)c1	64
COC(=O)c1sc2ccccc2c1NC(=O)c1cc(Cl)sc1Cl	30*
SMILES	RMI-FANCM inh
COc1cc2cc(C(=O)O)cc(-c3ccc(C)cc3)c2cc1OC	60
CCOC(=O)c1c(C)oc2c1c1c(c3ccccc32)OCN(C2CCCCC2)C1	31*
O=C(O)c1cccc2c1-c1ccc(I)cc1C2	54
CCOC(=O)OCCN1C(=O)c2cccc3c(Br)ccc(c23)C1=O	59
O=C(Nc1ccccc1)Nc1nc(CCC(=O)N2CCN(c3ncccn3)CC2)cs1	65
Clc1ccc(-c2csc(-c3ccc4c(c3)CCO4)n2)s1	49
COc1ccccc1-c1cnn2c(N3CCN(Cc4ccccc4)CC3)cc(C)nc12	60
COc1ccc(Cn2cnc3c4ccccc4n(CC(=O)NCc4ccccc4)c3c2=O)cc1	101
COc1ccc(Cl)cc1S(=O)(=O)Nc1ccc2c(c1)N(C)C(=O)C(C)(C)CO2	65
CCOC(=O)c1ccc(-c2ccc(/C=C3\SC(=O)NC3=S)o2)cc1	-42
Cc1ccccc1C(=O)Nc1nnc(-c2ccccc2)o1	69
CC(C)Oc1ccc(C(=O)Nc2ccc3c(c2)CN(C(=O)C2CC2)CC3)cc1	67
COc1ccccc1CNC(=O)Cn1cnc2c([nH]c3ccc(Br)cc32)c1=O	128
COc1ccc(C(=O)CN2CCN(CCN3C(=O)c4cccc5cccc(c45)C3=O)CC2)cc1	25*
COc1ccc(S(=O)(=O)N2CCC(C(=O)Nc3ccc4c(c3)C(=O)NC4=O)CC2)cc1	52
CCOc1cc(/C=C2/SC(=Nc3ccccc3C(F)(F)F)NC2=O)ccc1O	138
CCOC(=O)C(N)C(=O)OCC	55
O=C(CCc1nc2sc3c(c2c(=O)[nH]1)CCCCC3)N1CCN(c2ccccc2F)CC1	66
N#C/C(=C/C1=Cc2ccccc2OC1)c1nc2ccccc2s1	-59
O=C(c1ccccc1)c1ccc2c3c(cccc13)C(=O)N(c1ccc3c4c(cccc14)CC3)C2=O	18*
CC(=O)OCC(=O)[C@@]1(O)CCC2C3CCC4=CC(=O)CC[C@]4(C)C3C(=O)C[C@@]21C (some centres not stated)	64
